system: Pectobacterium parmentieri SCC3193; assay: DuctApe activity index (growth/respiration on compound as sole nutrient source, blank-subtracted) (activity index (0-3)); higher = stronger utilization of the compound, active = 3 or more; conditions: nutrient role (plate category): nitrogen
Method: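 Biolog Phenotype Microarray plates PM1, PM2A (carbon), PM3 (nitrogen) and PM4 (phosphorus/sulfur) inoculated with P. parmentieri SCC3193 in M9-C minimal salts medium with Biolog dye A, and read in the OmniLog for 46 h. Each well was tested in triplicate and the experiment was run twice. DuctApe computed a blank-subtracted activity index (AV, 0-3) from the mean curves; growth is positive at AV >= 3 and negative at AV <= 2.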

DuctApe activity index, inactive:
Oc1nc(O)c2nc(O)[nH]c2n1 [Uric acid] 0
O=c1cc[nH]c(=O)[nH]1 [Uracil] 0
NCCCCN=C(N)N [Agmatine] 0
NCC(=O)N[C@@H](CCC(N)=O)C(=O)O 1

same assay, conditions: nutrient role (plate category): phosphate & sulphur

DuctApe activity index, inactive:
O=C(O)COP(=O)(O)O [Phospho-Glycolic acid] 1
CS(=O)(=O)CC[C@H](N)C(=O)O [L-Methionine Sulfone] 0
O=P(O)(O)O[C@H]1O[C@H](CO)[C@@H](O)[C@H](O)[C@@H]1O [D-Mannose-1-Phosphate] 2
O=S(=O)(O)SSS(=O)(=O)O [Tetrathionate] 1
N[C@@H](CS)C(=O)NCC(=O)O 1
CS(=O)(=O)O [Methane Sulfonic acid] 0
N[C@H](COP(=O)(O)O)C(=O)O [O-Phospho-D-Serine] 2
O=S(=O)(O)CCO [2-Hydroxyethane Sulfonic acid] 1
O=P1(O)OP(=O)(O)OP(=O)(O)O1 [Trimetaphosphate] 2
Nc1ncnc2c1ncn2[C@@H]1O[C@H](CO)[C@@H](OP(=O)(O)O)[C@H]1O [Adenosine 3`-Monophosphate] 2
CSCCC(NC(C)=O)C(=O)O (racemic) [N-Acetyl-D,L-Methionine] 2
Nc1ncnc2c1ncn2[C@@H]1O[C@@H]2COP(=O)(O)O[C@H]2[C@H]1O [Adenosine 3`,5`-Cyclic Monophosphate] 0
Nc1ccc(S(=O)(=O)O)cc1 [p-Aminobenzene Sulfonic acid] 0
N[C@@H](CS(=O)(=O)O)C(=O)O [L-Cysteic acid] 1
